# Test results reported in PubChem BioAssay (EPA / NIEHS).
# Records with an inconclusive call do not appear. Calls of active or inactive are those of the source. Rule for the calls: active = hit-call score of the fitted dose curve at least 0.9, where 1 is the maximum; inconclusive = response in the unintended direction; inactive = score below 0.9.
# Target: Glycogen synthase kinase-3 beta (Homo sapiens) (UniProt P49841)
# Experiment: NVS_ENZ_hGSK3b: NovaScreen (NVS) Enzymatic Assay for human Glycogen Synthase Kinase-3 beta (GSK3b) (AID 2283165)
# Method: NVS_ENZ_hGSK3b is a biochemical, single-readout assay that uses extracted gene-proteins in a cell-free assay. Measurements were taken 1 hour after chemical dosing in a 384-well plate.NVS_ENZ_hGSK3b is one of one assay component(s) measured or calculated from the NVS_ENZ_hGSK3b assay. It is designed to make measurements of enzyme activity, a form of enzyme reporter, as detected with fluorescence intensity signals by Fluorescence and electrophoretic mobility shift technology.Data from the assay component NVS_ENZ_hGSK3b was analyzed into 1 assay endpoint. This assay endpoint, NVS_ENZ_hGSK3b, was analyzed in the positive analysis fitting direction relative to DMSO as the negative control and baseline of activity. Using a type of enzyme reporter, loss-of-signal activity can be used to understand changes in the enzymatic activity as they relate to the gene GSK3B. Furthermore, this assay endpoint can be referred to as a primary readout, because this assay has produced multiple assay endpoints where this one serves a enzymatic activity function. To generalize the intended target to other relatable targets, this assay endpoint is annotated to the kinase intended target family, where the subfamily is serine/threonine kinase.
# Binding assays used specific radioligands (tritiated, iodinated) with non-radioactive competitive displacement ligands in agonist or antagonist protocols (as indicated) and various reference compounds and inhibitors to titrate specific binding to receptors and transporters. Most enzyme assays (CYPs, kinases, phosphatases, proteases, HDACs) used recombinant protein and specific substrates (fluorescence mostly, some colorimetric and radioactive) and inhibitors, followed by a biochemical separation of substrate and product. All assays for the biochemical HTS were initially run in duplicate at a single concentration (10 uM for CYP450 assays and 25 uM for all others). Assay-chemical combinations meeting a pre-defined threshold (e.g., 30% inhibition and other criteria defined below) were then run in singleton concentration-response format with maximum concentration of 20 uM for CYPs and 50 uM for all others. Each assay was run with positive and negative controls, and concurrent controls on every plate. The follow-up (secondary) screen tested active chemical-pairs in concentration series, as well as a few additional assays not tested in the primary screen, some selected negative inactives, and several cases re-run in the concentration series for confirmatory purposes.
# Chain of Glycogen synthase kinase-3 beta (Homo sapiens) (P49841 whole entry, looked up): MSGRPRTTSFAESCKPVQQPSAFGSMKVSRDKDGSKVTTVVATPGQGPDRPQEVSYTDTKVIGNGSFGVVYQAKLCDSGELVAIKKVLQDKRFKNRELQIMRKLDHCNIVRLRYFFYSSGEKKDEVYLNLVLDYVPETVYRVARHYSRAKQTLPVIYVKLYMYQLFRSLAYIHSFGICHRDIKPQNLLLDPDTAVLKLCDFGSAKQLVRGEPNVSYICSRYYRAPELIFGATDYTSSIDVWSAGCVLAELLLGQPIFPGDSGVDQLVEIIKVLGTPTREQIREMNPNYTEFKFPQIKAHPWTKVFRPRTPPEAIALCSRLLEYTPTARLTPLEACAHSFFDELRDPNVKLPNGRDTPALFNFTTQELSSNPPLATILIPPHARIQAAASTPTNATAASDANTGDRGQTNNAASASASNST
SMILES,outcome,AC50
O=C(OCCCCCOC(=O)c1ccccc1)c1ccccc1,inactive,
Cc1ccc(N(C)C)cc1,inactive,
CC(C)c1ccc(C(=O)N=C(N)N)cc1S(C)(=O)=O,inactive,
CCc1c(C(=O)NN2CCCCC2)nn(-c2ccc(Cl)cc2Cl)c1-c1ccc(Br)cc1,inactive,
CCOc1ccc2c(c1)C(C)=CC(C)(C)N2,inactive,
NS(=O)(=O)c1cc2c(cc1Cl)NCNS2(=O)=O,inactive,
CC(=O)Oc1ccccc1C(=O)O,inactive,
CC(=O)C(C)=CC1C(C)=CCCC1(C)C (centres undefined),inactive,
O=[N+]([O-])C(CO)(CO)CO,inactive,
C=CCc1ccc(O)c(OC)c1,inactive,
Nc1ccccc1N,,22.3 µM (active)
FC(F)(F)C(F)(F)C(F)(F)C(F)(F)C(F)(F)C(F)(F)CCI,inactive,
CCCCc1ccc2c(n1)[C@@H](c1ccc(OC)cc1C[C@H](C)C(=O)O)[C@H](C(=O)O)[C@H]2c1ccc2c(c1)OCO2,inactive,
C=CCOC(=O)c1ccccc1C(=O)OCC=C,inactive,
CCCc1cc(=O)[nH]c(=S)[nH]1,inactive,
NC(=O)Cn1c(=O)cc(CCN2CCN(c3nccc4sccc34)CC2)c2ccc(F)cc21,inactive,
O=c1c(O)c(-c2ccc(O)c(O)c2)oc2cc(O)cc(O)c12,,0.073 µM (active)
NCCO,inactive,
CCCCCCCCCCO,inactive,
